Measurements taken from PubChem BioAssay AID493098 (Sanford-Burnham Center for Chemical Genomics, 2011).
Screen size: about 340,000 compounds; about 1,700 (0.5%) were called active. For the sample, actives were picked, then their nearest neighbours and some compounds at random. Unmarked numbers belong to inactive results.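 Rule for the calls: active = compounds whose inhibition of the agonist-driven luminescence signal at 20 µM reaches about 50% (limit read from the data); inactive = the rest.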

target: C-C chemokine receptor type 6 (Homo sapiens) (UniProt P51684); test: blockers of CCL20-driven beta-arrestin recruitment to CCR6 – cell-based, CHO-K1, luminescence, uHTS, primary screen (AID 493098); conditions: CHO-K1 CCR6 PathHunter beta-arrestin, CCL20-stimulated, at 20 µM, active compounds read high;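 note: cells stimulated with CCL20 at 14 nM final; plate controls were DMSO with CCL20 for no effect and DMSO without agonist for full effect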
Sequence (P51684 whole entry, looked up): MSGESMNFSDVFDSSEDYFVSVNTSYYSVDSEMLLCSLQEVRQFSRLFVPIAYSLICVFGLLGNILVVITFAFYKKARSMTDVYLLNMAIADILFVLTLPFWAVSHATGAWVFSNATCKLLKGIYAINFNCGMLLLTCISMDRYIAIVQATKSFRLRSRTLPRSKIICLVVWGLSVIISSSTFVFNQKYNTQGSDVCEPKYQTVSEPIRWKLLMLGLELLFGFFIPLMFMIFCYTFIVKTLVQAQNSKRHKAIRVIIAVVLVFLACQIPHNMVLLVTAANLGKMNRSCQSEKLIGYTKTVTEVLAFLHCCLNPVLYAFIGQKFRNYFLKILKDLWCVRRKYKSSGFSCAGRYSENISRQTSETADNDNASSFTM

SMILES	inhibition
CC/C=C/C(=O)N1CC2(CC(c3cccc(NC(=O)CC)c3)=NO2)C[C@H]1C(N)=O (stereo partly specified)	3.3%
O=C(C1CCCO1)N(Cc1ccccc1)c1ccccc1 (stereo unspecified)	2.47%
N#CC1(NC(=O)COC(=O)Cc2n[nH]c(=O)c3ccccc23)CCCCC1	-0.31%
CC(C)N(Cc1ccccc1)C(=S)Nc1ccc(OC(F)F)cc1	18.4%
COc1ccc2c(c1)[C@H]1[C@H](CO2)[C@H](c2ccccc2)[C@]2(C)C(=O)Nc3cc(F)c(F)cc3C(=O)N12	-0.31%
N#Cc1cccc(OC(=O)c2ccc3c(=O)n4c(nc3c2)CCC4)c1	9.54%
Cc1cccc(-n2c(O)c(C=Nc3ccccc3N)c(=O)[nH]c2=O)c1	88.4% (active)
O=C(NC1=CC(=O)c2ccccc2C1=O)c1ccccc1	83% (active)
O=c1onc(-c2cccs2)n1Cc1ccccc1	2.59%
CC(=O)/C(=N\Nc1ccc(Cl)cc1Cl)Sc1cccc2cccnc12	65.9% (active)
CN(C)S(=O)(=O)Oc1ccccc1C(=O)Nc1ccccc1Cl	8.47%
COc1ccc(S(=O)(=O)NC(C)C(=O)Nc2cccc([N+](=O)[O-])c2)cc1 (stereo unspecified)	7.92%
CC1(C)CC[C@]2(C(=O)O)CC[C@]3(C)C(=CCC4[C@@]5(C)CC[C@H](O)C(C)(C)C5[C@H](O)C[C@]43C)[C@@H]2C1 (stereo partly specified)	-0.24%
CN(C)C(=S)N=c1ssc(=S)n1Cc1ccco1	59.8% (active)
CC1CCCC(NC(=O)CSc2nccn2C)C1C (stereo unspecified)	7.72%
Cc1ccc(C)c(OCCC(=O)OCC(=O)N2CCN(c3ccccc3)CC2)c1	20.8%
O=C1Nc2ccc([N+](=O)[O-])cc2C1=Nc1cccc(CO)c1	57.4% (active)
O=C(N/N=C/c1cc([N+](=O)[O-])ccc1O)/C(=C\c1cccs1)NC(=O)c1ccccc1	34.4%
Cc1ccc(Oc2ccc3c(c2)C(=O)N(c2cccc4cccnc24)C3=O)cc1	8.43%
CN(CC(=O)Nc1cccc(F)c1)C(=O)C1CSC2(C)CCC(=O)N12 (stereo unspecified)	9.77%
Cc1nnc(NC(=O)Cn2c(=O)sc3ccccc32)s1	-5.17%

SMILES	inhibition
Cc1c(Cl)cccc1NC(=O)CSc1ccc(-c2cccnc2)nn1	12.9%
O=C(Nc1cccc([N+](=O)[O-])c1)Nn1cnnc1	12.5%
CCOc1ccc(-n2c(O)c(/C=N/Nc3nc(C)cc(C)n3)c3ccccc3c2=O)cc1	52.4% (active)
Cc1cccc(NC(=O)Cc2ccc(Br)cc2)n1	13.2%
O=C(COc1ncnc2ccccc12)NC(=O)NCc1ccccc1	3.38%
Cc1c(NC(=O)CSc2nnnn2-c2ccc(C(=O)O)cc2)c(=O)n(-c2ccccc2)n1C	10.9%
O=C1/C(=C\c2ccc([N+](=O)[O-])cc2)CS(=O)(=O)C/C1=C/c1ccc([N+](=O)[O-])cc1	102% (active)
CCc1ccc(CNC(=O)C2CCCN(c3nc4ccccc4o3)C2)cc1 (stereo unspecified)	-4.97%
COc1cc(OC)cc(-c2cc3nc(C4CCN(C(=O)OC(C)(C)C)CC4)cc(=O)n3[nH]2)c1	-12.3%
COc1ccc(CCC(=O)c2ccc(OC)cc2)cc1	11.9%
C=CCn1c(C(C)NC(=O)CC)nc2ccccc21 (stereo unspecified)	2.5%
COc1ccc(C(=O)NC2CC2)cc1OC1CCN(C/C=C/c2ccccc2)CC1	3.46%
CCC(C)N(C(=O)Cn1nc(C)c([N+](=O)[O-])c1C)C1CCS(=O)(=O)C1 (stereo unspecified)	-5.11%
CC1(C)CC2CC(C)(CN2c2ncnc3ccc(Br)cc23)C1 (stereo unspecified)	10.7%
COc1ccc2sc(-c3ccc(N(C)C)cc3)c(C#CCO)c2c1	-34.2%
Cc1ccc(S(=O)(=O)N2CCC(Oc3ccc(-n4cnnn4)cc3)CC2)cc1	3.04%
COC(=O)c1cccc(N(C(=O)CNC(=O)c2cccs2)C(C(=O)NCC2CCCO2)c2ccc(OC)c(OC)c2)c1 (stereo unspecified)	-0.67%
COC(=O)c1ccc(NC(=O)CSc2nncc3ccc(OC)c(OC)c23)cc1	-2.84%
S=C(NCCc1ccccc1)NCC1CCCO1 (stereo unspecified)	8.39%
COc1ccccc1C1SCCN1C(=O)c1ccc([N+](=O)[O-])cc1 (stereo unspecified)	-4.39%
COCC1CCCN(Cc2cn[nH]c2-c2cc3ccccc3o2)C1 (stereo unspecified)	7.28%

SMILES	inhibition
C=CCn1c(N)c(C(=O)OCC(C)C)c2nc3ccccc3nc21	56.9% (active)
Cc1nc2nc(SCC(=O)Nc3cccc(F)c3)[nH]c2cc1Br	-8.14%
Cn1ncc(N2CCN(S(=O)(=O)c3ccc(Br)cc3)CC2)c(Cl)c1=O	6.7%
CCOC(=O)CN1C(=O)C(=O)c2cc(C)ccc21	15.8%
O=C(c1ccc(Cl)cc1)N1N=C(c2ccccn2)CC1(O)C(F)(F)F (stereo unspecified)	57.1% (active)
CCN(CC)CCCN=Cc1c(O)n(-c2ccc(C)cc2)c(=O)c2ccccc12	6.64%
O=[N+]([O-])c1ccc(N2CCOCC2)cc1	7.93%
CCOc1ccc(C(=O)NC(=S)Nc2ccc(NC(=O)C(C)C)cc2)cc1[N+](=O)[O-]	28.1%
COc1ccc(CS(=O)/C(Cl)=C(/Cl)C(=O)Nc2ccc(OC)nc2)cc1 (stereo unspecified)	95.4% (active)
Cc1ccc(-n2c(O)c(C=Nc3ccc(S(=O)(=O)Nc4ncccn4)cc3)c3ccccc3c2=O)cc1C	13.7%
COC(=O)c1ccc(NCc2cc(O)ccc2O)cc1	20.3%
CCc1nccn1S(=O)(=O)c1cccc([N+](=O)[O-])c1	3.26%
O=[N+]([O-])c1c(NCCO)cc(Sc2nc3ccccc3s2)c2nonc12	114% (active)
Cc1cc(C)cc(OCC(=O)NNC(=O)CCN2C(=O)c3ccccc3C2=O)c1	10.7%
CC(=O)c1cccc(NC(=O)N2CCCC2C(=O)NCCC(C)C)c1 (stereo unspecified)	8%
O=C(COC(=O)CCc1c[nH]c(=O)[nH]1)Nc1ccccc1Cl	-11.7%
Cc1ccc2c(c1)C1C[N+](C)(CC(=O)c3ccccc3)CCC1N2C(=O)c1ccccc1Cl (stereo unspecified)	7.95%
O=C(/C=C/Sc1ncn[nH]1)c1ccc(Cl)cc1	31.6%
O=C(NC(Nc1nc2ccc([N+](=O)[O-])cc2s1)(C(F)(F)F)C(F)(F)F)c1ccccc1	34.6%
